# In PubChem BioAssay (NCI):
# “And” between values parts separate entries of the source, which are not always exact repeats. Equal values may be shown once. The panel holds about 83,000 compounds, 20% with a hit somewhere; the sample as a whole holds those more often.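 Method: cells in 96-well plates; compound added at one concentration; 48 h incubation; percent growth measured; values under 10 scored active.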 Some compounds were tested as several samples or in several runs, with calls that do not always agree. The source made the active and inactive calls.
# Test system: BT-549 breast
# Experiment: NCI-60 one-dose screen, 48 h (100 = growth as untreated, 0 = no growth, -100 = all killed)
# Conditions: 1 µM
# Description: Growth inhibition of the BT-549 human tumor cell line is measured as a screen for anti-cancer activity. Cells are grown in 96 well plates and exposed to the test compound for 48 hours. Compounds are tested at a single concentration, which is 10^-5 M for most compounds. The reported endpoint is percent growth (GI% or GIPRCNT), where numbers from 0 - 100% represent growth inhibition, and numbers from -100% - 0 represent cell death. For example, a value of 40 represents 60% growth inhibition. A value of 0 means no net growth occurred over the course of the experiment. A value of -40 indicates 40% of cells at the beginning of the experiment died by the end of the experiment. A value of -100 means all cells are dead at the end of the experiment.
# NCI-60 Human Tumor Cell Lines Screen was performed using the standard one-dose NCI protocol, which is described in more detail at https://dtp.cancer.gov/discovery_development/nci-60/default.htm.
# Compounds with GIPRCNT values below 10 were considered active. Activity score was based on GIPRCNT using the following formula: […]
# Score is 0 for GIPRCNT values of 100 or above, 50 for GIPRCNT values of 0, and 100 for GIPRCNT values of -100.
row,Structure (SMILES),growth
1,CNC(=O)c1cc(Oc2ccc(CC(=O)Nc3cc(C(C)(C)C)nn3C)cc2)ccn1,72.6% (inactive)

# Same assay, conditions: 10 µM
row,Structure (SMILES),growth
1,O=C(O)c1sccc1O,69.5% (inactive)
2,CC#C[C@]1(O)CC[C@H]2[C@@H]3CCC4=CC(=O)CCC4=C3[C@@H](c3ccc4c(c3)OCO4)C[C@@]21C,77.8% (inactive)
3,CNC(=O)c1cc(Oc2ccc(CC(=O)Nc3cc(C(C)(C)C)nn3C)cc2)ccn1,82.4% (inactive)

# Same assay, conditions: 10 µM unless noted
row,Structure (SMILES),growth
1,O=C(O)C1C2C=CC(C2)C1C(=O)O (stereo not given),96.8% (inactive) and 58.3% (inactive) and 105% (inactive)
2,Nc1ccc2[nH]c(-c3ccccc3)cc(=O)c2c1,81.2% (inactive)
3,CCOC(=O)c1c(C)oc(C)c(C(=O)OCC)c1=O,79.4% (inactive) and 100% (inactive)
4,Clc1nc(Oc2ccccc2)nc(-c2cn(-c3ccccc3)c3ccccc23)n1,96.9% (inactive)
5,COc1cc(C(=O)N/N=C/c2ccc(N(C)C)cc2)cc(OC)c1OC,-2.93% (active)
6,CNC(=O)c1cc(Oc2ccc(NC(=O)Nc3ccc(Cl)c(C(F)(F)F)c3)cc2)ccn1,-1.7% (active) and 24.4% (inactive)
7,CNC(=O)c1ccc(C)c(-n2c(C)cc(OCc3ccc(F)cc3F)c(Br)c2=O)c1,75.7% (inactive) and 76.4% (inactive)
8,OCCN1CCN(CCO)CC1,110% (inactive) and 89.5% (inactive) and 102% (inactive)
9,OC(COc1cccc2ccccc12)CN1CCN(c2ccc(Cl)cc2)CC1 (stereo not given),85.4% (inactive) and 134% (inactive)
10,Cc1ccc(-c2noc(CC(=O)c3ccc([N+](=O)[O-])cc3)n2)cc1,103% (inactive)
11,COc1cc2c(Nc3ccc(Cl)c(Cl)c3F)ncnc2cc1OCC1C[C@@H]2CN(C)C[C@@H]2C1 (stereo not given in full),-87.2% (active) and 36.9% (inactive)
12,O=C(O)C1(C(=O)O)CCC1.[NH2-].[NH2-].[Pt+2],103% (inactive) and 106% (inactive)
13,COc1ccc(-c2cn[nH]c2-c2cc(OC)c(OC)c(OC)c2)cc1N,30.8% (inactive) and 5.24% (active)
14,CCOc1ccc(Nc2c3ccccc3nc3ccccc23)cc1,94.4% (inactive) and 41.6% (inactive) and -3.76% (active)
15,CC(C)Oc1ccc2cc(-c3nn(CC4CCNCC4)c4ncnc(N)c34)ccc2c1,73.2% (inactive) and -5.14% (active)
16,COc1ccccc1C(C)=O,109% (inactive) and 100% (inactive)
17,N#CC(C#N)=C/C=C/c1cccc([N+](=O)[O-])c1,57.1% (inactive)

row,Structure (SMILES),growth
1,CCOC(=O)C(C(=O)OCC)C(c1ccccc1)N1CCN(c2ccccc2)CC1 (stereo not given),103% (inactive) and 104% (inactive)
2,O=C(Cc1cccc2ccccc12)N/N=C/c1ccc2c(c1)CCC2,92.5% (inactive)
3,Cc1nn(-c2ccc(Cl)cc2)c2ncnc(N/N=C/c3ccccc3O)c12,36% (inactive) and 36.4% (inactive)
4,NC(=S)NN=C1CCC(C2CCCCC2)CC1 (stereo not given),102% (inactive) and 92.5% (inactive)
5,Oc1c(Cl)cc(Cl)cc1Sc1cc(Cl)cc(Cl)c1O,32.1% (inactive) and 77% (inactive)
6,OC1CCC(Oc2cccc3cnc(Nc4ccc5nc[nH]c5c4)nc23)CC1 (stereo not given),-19.5% (active) and 18.4% (inactive)
7,C#CCN(C)Cc1ccccc1,94.6% (inactive) and 141% (inactive)
8,ClC/C=C/CSc1ncnc2nc[nH]c12,102% (inactive) and 158% (inactive)
9,CC(=O)Nc1ccc(O)cc1,94.3% (inactive) and 78.1% (inactive) and 101% (inactive)
10,S=C1SCN(Cc2ccccc2)CN1Cc1ccccc1,93.6% (inactive)
11,CC(C)CNC(=O)c1ccccc1C(=O)NC1(C(=O)NCC(C)C)CCCC1,122% (inactive) and 115% (inactive)
12,CC(O)(CC(=O)CC(=O)c1ccccc1)c1ccccc1 (stereo not given),93.4% (inactive) and 95.8% (inactive)
13,CN1CCN(CCC=C2c3ccccc3Sc3ccc(S(=O)(=O)N(C)C)cc32)CC1,67.9% (inactive) and 70% (inactive)
14,O=C(O)c1cc(C(=O)O)cc([N+](=O)[O-])c1,102% (inactive)
15,Cc1ccc(NCSc2ccc(Cl)cc2)cc1,44.9% (inactive) and 66% (inactive)
16,CC(C)(O)Cn1cc(-c2ccc3nc(OC4CC4)ccc3c2)c2c(N)ncnc21,84.7% (inactive) and 66.4% (inactive)

# Same assay, conditions: 30 µM
row,Structure (SMILES),growth
1,CNC(=O)c1cc(Oc2ccc(CC(=O)Nc3cc(C(C)(C)C)nn3C)cc2)ccn1,81% (inactive)

# Same assay, conditions: 100 µM
row,Structure (SMILES),growth
1,O=C(O)c1sccc1O,11.6% (inactive)
2,CC#C[C@]1(O)CC[C@H]2[C@@H]3CCC4=CC(=O)CCC4=C3[C@@H](c3ccc4c(c3)OCO4)C[C@@]21C,-33.1% (active)
